Measurements from ChEMBL document CHEMBL1961873, “Compounds: GSK PKIS; Assays: Nanosyn kinase panel” (2012).

Columns and labels:
[1] = molecular target: Mitogen-activated protein kinase kinase kinase kinase 4 (Homo sapiens) (UniProt O95819); details: at 1 µM;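 also: reported figure is an averaged inhibition value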
[2] = molecular target: Dual specificity mitogen-activated protein kinase kinase 1 (Homo sapiens) (UniProt Q02750); details: at 0.1 µM
[3] = molecular target: Dual specificity mitogen-activated protein kinase kinase 1 (Homo sapiens) (UniProt Q02750); details: at 1 µM
[4] = molecular target: Misshapen-like kinase 1 (Homo sapiens) (UniProt Q8N4C8); details: at 0.1 µM
Misshapen-like kinase 1 (Homo sapiens), sequence (Q8N4C8 whole entry, looked up): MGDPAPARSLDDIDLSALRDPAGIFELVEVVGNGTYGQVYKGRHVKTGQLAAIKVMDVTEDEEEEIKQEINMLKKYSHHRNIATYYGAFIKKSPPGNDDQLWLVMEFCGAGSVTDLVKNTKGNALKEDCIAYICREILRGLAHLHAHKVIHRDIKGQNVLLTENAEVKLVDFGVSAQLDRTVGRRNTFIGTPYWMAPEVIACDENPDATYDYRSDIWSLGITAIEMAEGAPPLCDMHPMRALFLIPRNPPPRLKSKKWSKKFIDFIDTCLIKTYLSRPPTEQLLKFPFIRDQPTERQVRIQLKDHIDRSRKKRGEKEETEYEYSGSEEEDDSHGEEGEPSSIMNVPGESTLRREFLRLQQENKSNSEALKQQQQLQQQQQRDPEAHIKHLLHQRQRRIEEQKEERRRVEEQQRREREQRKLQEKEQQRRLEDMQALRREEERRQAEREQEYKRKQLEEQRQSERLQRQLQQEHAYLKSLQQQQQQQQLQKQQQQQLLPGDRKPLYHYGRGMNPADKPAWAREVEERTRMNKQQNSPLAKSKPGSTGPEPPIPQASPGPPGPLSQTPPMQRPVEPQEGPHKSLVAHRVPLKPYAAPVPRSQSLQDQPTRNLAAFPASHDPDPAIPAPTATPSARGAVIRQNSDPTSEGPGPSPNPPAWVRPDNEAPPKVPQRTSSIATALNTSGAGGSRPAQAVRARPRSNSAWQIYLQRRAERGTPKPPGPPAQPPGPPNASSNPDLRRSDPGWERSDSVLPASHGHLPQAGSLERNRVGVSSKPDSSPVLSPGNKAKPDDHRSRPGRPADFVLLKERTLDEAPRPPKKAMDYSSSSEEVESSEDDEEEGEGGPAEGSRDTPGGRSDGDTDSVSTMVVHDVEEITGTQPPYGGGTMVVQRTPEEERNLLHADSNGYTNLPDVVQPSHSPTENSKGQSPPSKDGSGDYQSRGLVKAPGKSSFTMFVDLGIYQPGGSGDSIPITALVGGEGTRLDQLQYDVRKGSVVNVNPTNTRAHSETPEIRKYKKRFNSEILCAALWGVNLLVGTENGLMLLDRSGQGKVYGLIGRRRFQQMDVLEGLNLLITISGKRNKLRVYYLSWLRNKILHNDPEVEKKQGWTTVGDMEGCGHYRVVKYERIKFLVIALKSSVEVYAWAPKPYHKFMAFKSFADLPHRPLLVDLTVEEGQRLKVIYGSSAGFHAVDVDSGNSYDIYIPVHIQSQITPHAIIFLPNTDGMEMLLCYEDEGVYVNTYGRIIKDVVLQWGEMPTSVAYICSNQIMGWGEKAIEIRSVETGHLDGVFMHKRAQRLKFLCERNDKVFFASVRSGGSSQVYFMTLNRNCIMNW

[5] = molecular target: Misshapen-like kinase 1 (Homo sapiens) (UniProt Q8N4C8); details: at 1 µM
[6] = molecular target: T1, Serine/threonine-protein kinase 4 (Homo sapiens) (UniProt Q13043); details: at 0.1 µM
T1 sequence (whole entry): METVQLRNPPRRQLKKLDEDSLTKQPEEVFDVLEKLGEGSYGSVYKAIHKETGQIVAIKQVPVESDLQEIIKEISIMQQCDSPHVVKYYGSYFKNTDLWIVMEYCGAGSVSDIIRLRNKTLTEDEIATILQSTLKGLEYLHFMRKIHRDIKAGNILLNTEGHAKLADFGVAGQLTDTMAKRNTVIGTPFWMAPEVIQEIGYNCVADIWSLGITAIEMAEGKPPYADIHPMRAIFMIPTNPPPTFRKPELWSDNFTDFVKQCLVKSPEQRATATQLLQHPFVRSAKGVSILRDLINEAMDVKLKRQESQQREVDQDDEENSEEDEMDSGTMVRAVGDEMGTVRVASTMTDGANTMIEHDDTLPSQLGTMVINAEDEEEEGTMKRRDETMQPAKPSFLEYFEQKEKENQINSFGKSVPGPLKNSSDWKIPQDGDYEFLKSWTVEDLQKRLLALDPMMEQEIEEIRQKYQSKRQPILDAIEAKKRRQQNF

[7] = molecular target: T1, Serine/threonine-protein kinase 4 (Homo sapiens); details: at 1 µM
[8] = molecular target: T2, Serine/threonine-protein kinase 3 (Homo sapiens) (UniProt Q13188); details: at 0.1 µM
T2 sequence (whole entry): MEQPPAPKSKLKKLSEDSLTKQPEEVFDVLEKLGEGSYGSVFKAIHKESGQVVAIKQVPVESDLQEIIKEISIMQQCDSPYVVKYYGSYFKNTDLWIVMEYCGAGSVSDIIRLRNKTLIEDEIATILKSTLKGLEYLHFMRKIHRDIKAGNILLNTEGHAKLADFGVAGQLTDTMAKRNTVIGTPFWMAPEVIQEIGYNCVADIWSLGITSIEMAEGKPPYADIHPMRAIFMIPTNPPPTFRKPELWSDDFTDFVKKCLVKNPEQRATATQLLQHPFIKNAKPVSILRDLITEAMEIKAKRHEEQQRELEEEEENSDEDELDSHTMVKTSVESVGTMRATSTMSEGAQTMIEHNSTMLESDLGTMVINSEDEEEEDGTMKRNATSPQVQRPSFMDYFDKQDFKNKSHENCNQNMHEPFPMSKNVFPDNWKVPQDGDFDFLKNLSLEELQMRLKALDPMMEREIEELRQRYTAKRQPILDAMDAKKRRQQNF

[9] = molecular target: T2, Serine/threonine-protein kinase 3 (Homo sapiens); details: at 1 µM
[10] = molecular target: Serine/threonine-protein kinase 26 (Homo sapiens) (UniProt Q9P289); details: at 0.1 µM
[11] = molecular target: Serine/threonine-protein kinase 26 (Homo sapiens) (UniProt Q9P289); details: at 1 µM
[12] = molecular target: Serine/threonine-protein kinase PAK 1 (Homo sapiens) (UniProt Q13153); details: at 0.1 µM
[13] = molecular target: Serine/threonine-protein kinase PAK 1 (Homo sapiens) (UniProt Q13153); details: at 1 µM
[14] = molecular target: Serine/threonine-protein kinase PAK 2 (Homo sapiens) (UniProt Q13177); details: at 0.1 µM
[15] = molecular target: Serine/threonine-protein kinase PAK 2 (Homo sapiens) (UniProt Q13177); details: at 1 µM
[16] = molecular target: Serine/threonine-protein kinase PAK 3 (Homo sapiens) (UniProt O75914); details: at 0.1 µM
Serine/threonine-protein kinase PAK 3 (Homo sapiens), sequence (O75914 whole entry, looked up): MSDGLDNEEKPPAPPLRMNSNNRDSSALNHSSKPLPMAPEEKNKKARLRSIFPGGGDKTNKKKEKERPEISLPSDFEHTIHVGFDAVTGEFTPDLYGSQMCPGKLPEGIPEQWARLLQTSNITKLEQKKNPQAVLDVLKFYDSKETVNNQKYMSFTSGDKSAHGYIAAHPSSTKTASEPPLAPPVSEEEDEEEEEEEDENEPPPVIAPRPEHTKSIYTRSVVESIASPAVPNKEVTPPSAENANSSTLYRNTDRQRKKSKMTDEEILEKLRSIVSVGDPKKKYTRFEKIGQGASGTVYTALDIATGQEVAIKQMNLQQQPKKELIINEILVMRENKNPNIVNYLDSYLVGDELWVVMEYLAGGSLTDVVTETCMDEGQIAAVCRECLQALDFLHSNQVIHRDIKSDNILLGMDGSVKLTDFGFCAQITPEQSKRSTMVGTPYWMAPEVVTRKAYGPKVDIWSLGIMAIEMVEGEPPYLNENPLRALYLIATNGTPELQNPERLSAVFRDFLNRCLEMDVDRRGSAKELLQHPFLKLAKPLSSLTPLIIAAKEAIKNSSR

[17] = molecular target: Serine/threonine-protein kinase PAK 3 (Homo sapiens) (UniProt O75914); details: at 1 µM
[18] = molecular target: Serine/threonine-protein kinase PAK 5 (Homo sapiens) (UniProt Q9P286); details: at 0.1 µM
Serine/threonine-protein kinase PAK 5 (Homo sapiens), sequence (Q9P286 whole entry, looked up): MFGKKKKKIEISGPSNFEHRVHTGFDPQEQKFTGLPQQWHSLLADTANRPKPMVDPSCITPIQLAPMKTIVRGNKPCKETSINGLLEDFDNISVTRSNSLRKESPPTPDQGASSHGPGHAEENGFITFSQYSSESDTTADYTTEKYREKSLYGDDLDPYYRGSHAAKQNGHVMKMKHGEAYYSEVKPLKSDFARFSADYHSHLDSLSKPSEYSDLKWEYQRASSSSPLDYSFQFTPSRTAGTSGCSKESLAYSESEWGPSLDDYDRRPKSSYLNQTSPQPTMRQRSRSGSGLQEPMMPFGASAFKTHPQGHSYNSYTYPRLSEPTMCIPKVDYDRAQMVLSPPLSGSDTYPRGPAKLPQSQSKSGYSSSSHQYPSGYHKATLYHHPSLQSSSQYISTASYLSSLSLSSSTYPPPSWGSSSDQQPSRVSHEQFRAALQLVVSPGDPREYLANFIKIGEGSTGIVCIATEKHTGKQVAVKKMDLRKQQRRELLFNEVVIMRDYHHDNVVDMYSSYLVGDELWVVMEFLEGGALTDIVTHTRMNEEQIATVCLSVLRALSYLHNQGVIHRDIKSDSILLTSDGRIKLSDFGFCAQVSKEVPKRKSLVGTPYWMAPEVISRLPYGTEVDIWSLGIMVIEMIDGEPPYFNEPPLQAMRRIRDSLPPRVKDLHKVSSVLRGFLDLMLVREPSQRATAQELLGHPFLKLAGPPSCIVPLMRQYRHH

[19] = molecular target: Serine/threonine-protein kinase PAK 5 (Homo sapiens) (UniProt Q9P286); details: at 1 µM
[20] = molecular target: Serine/threonine-protein kinase PAK 6 (Homo sapiens) (UniProt Q9NQU5); details: at 0.1 µM;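 also: mean PAK6 inhibition reported from the GSK PKIS screen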
Serine/threonine-protein kinase PAK 6 (Homo sapiens), sequence (Q9NQU5 whole entry, looked up): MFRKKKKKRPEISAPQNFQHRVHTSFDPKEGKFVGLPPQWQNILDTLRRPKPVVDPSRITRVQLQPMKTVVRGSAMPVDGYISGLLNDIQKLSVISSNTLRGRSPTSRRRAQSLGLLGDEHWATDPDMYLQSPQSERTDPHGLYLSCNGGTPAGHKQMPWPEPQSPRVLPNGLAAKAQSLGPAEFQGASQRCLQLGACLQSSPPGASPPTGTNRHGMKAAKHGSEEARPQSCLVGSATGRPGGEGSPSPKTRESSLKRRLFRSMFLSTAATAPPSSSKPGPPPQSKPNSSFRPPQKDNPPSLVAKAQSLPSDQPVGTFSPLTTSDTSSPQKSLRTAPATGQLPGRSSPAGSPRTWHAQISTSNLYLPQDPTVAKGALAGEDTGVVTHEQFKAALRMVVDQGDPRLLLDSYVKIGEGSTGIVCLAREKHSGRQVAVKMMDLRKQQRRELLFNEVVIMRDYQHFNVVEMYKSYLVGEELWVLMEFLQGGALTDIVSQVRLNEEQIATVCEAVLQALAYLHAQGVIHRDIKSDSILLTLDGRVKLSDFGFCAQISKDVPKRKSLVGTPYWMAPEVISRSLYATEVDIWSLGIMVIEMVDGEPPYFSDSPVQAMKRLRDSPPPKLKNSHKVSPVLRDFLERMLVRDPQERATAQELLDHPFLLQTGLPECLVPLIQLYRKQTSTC

Dual specificity mitogen-activated protein kinase kinase 1 (Homo sapiens), sequence (Q02750 whole entry): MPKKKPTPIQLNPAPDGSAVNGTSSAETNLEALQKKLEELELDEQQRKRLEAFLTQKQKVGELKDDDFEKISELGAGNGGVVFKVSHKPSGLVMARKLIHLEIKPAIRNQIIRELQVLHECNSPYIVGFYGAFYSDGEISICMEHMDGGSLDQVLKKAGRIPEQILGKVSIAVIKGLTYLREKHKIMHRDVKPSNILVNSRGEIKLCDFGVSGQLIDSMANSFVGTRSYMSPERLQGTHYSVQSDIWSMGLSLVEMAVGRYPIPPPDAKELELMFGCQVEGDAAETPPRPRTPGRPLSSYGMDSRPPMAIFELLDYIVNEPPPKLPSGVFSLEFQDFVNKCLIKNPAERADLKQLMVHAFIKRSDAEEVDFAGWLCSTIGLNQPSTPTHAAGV
Mitogen-activated protein kinase kinase kinase kinase 4 (Homo sapiens), sequence (O95819 2-1239 limits assumed): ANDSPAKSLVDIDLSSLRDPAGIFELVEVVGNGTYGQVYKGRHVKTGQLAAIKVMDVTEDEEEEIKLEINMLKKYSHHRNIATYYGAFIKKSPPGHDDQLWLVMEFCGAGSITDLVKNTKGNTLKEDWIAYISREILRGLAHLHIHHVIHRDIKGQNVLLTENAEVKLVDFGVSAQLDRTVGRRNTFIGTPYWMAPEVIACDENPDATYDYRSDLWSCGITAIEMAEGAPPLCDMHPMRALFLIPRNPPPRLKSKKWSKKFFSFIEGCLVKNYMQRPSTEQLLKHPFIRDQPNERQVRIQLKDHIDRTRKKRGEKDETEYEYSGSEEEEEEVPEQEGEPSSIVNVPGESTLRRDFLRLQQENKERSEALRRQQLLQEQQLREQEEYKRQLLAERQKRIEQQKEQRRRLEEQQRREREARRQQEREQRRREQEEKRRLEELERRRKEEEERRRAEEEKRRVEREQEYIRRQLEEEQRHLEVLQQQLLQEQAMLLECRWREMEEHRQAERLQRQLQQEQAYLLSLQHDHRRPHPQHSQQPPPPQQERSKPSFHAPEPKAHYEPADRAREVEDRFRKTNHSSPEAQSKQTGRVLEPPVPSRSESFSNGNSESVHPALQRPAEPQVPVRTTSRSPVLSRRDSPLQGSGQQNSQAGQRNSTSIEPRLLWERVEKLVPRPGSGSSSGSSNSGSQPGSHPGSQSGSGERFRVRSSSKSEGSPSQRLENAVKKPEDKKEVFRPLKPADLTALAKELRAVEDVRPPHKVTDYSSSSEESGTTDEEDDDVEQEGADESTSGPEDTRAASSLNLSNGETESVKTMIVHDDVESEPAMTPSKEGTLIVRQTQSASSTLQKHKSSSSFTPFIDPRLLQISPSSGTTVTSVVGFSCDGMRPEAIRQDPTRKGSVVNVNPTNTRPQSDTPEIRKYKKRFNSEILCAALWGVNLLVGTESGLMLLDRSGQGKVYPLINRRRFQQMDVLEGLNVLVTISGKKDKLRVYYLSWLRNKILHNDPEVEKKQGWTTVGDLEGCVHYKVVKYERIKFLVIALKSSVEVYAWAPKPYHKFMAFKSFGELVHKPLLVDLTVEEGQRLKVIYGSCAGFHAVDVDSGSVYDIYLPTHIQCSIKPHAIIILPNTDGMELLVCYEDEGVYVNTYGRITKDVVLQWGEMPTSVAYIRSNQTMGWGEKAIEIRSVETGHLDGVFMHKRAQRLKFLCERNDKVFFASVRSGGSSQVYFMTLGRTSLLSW

| Structure (SMILES) | inhibition [1] [%] | inhibition [2] [%] | inhibition [3] [%] | inhibition [4] [%] | inhibition [5] [%] | inhibition [6] [%] | inhibition [7] [%] | inhibition [8] [%] | inhibition [9] [%] | inhibition [10] [%] | inhibition [11] [%] | inhibition [12] [%] | inhibition [13] [%] | inhibition [14] [%] | inhibition [15] [%] | inhibition [16] [%] | inhibition [17] [%] | inhibition [18] [%] | inhibition [19] [%] | inhibition [20] [%] |
| --- | --- | --- | --- | --- | --- | --- | --- | --- | --- | --- | --- | --- | --- | --- | --- | --- | --- | --- | --- | --- |
| CS(=O)(=O)CCNCc1cc(-c2cc3c(Nc4ccc(OCc5cccc(F)c5)c(Cl)c4)ncnc3s2)cs1 | 10.3 | 4.54 | 5.74 | 6.33 | 8.36 | 4.99 | 6.28 | 6.59 | 6.16 | -2.65 | -1.71 | 10.9 | 9.09 | 2.13 | 3.83 | 4.86 | 7.41 | 5.61 | 3.34 | -6.6 |
| CCN(CC)Cc1ccc(Nc2nccc(-c3cnn4ncccc34)n2)cc1 | 20.4 | 3.09 | 13.1 | 5.68 | 17 | 1.35 | 15.9 | 5.43 | 9.79 | -1.89 | 0.74 | 5.45 | 9.08 | 1.19 | 3.41 | 4.82 | 6 | 1.9 | 5.43 | – |
| COc1ccc2cc(-c3c(-c4ccncc4)nc(-c4ccc(S(C)(=O)=O)cc4C)n3C)ccc2c1 | 14.8 | 6.08 | 4.97 | 6.31 | 13.9 | 2.82 | 8.72 | 4.72 | 12.6 | -0.63 | 2.09 | 9.36 | 10 | 2.04 | 2.16 | 5.62 | 4.99 | -1.89 | 3.62 | – |
| NC(=O)c1cc(-c2ccc(F)cc2)cc(-c2ccncc2)c1N | 9.21 | 5.61 | 3.83 | 4.49 | 10 | 3.76 | 5.59 | 4.31 | 5.48 | -2.72 | -1.28 | 5.31 | 6.13 | 0.6 | 1.36 | 4.12 | 4.25 | -1.26 | 1.21 | -6.76 |
| CN(c1ccc(NC(=O)Nc2c(Cl)cccc2Cl)cc1)c1ccnc(Nc2cccc(CS(C)(=O)=O)c2)n1 | 73.4 | 5.73 | 5.34 | 21.2 | 64.5 | 8.06 | 17.4 | 8.37 | 11.5 | 0.39 | -3.71 | -0.06 | 2.17 | 1.79 | 1.61 | 1.56 | 1.38 | 4.31 | 11.9 | 7.14 |
| Fc1ccc(-c2ncn(C3CCNCC3)c2-c2ccnc(Oc3ccc4c(c3)OCO4)n2)cc1 | 7.72 | 4.99 | 8.82 | 5.95 | 12 | 4.76 | 8.51 | 6.72 | 10.8 | -1.94 | -0.15 | 6.43 | 8.06 | 2.45 | 2.56 | 6.04 | 6.56 | 1.45 | 2.03 | 1.43 |
| COc1ccc2cc(-c3c(-c4ccncc4)nc(-c4ccc([S+](C)[O-])cc4C)n3C)ccc2c1 (configuration not stated) | 17.7 | -0.9 | -1.09 | 0.1 | 12.5 | -2.13 | 7.66 | -0.9 | 17.3 | 0.68 | 3.65 | -1.49 | -0.86 | -1.29 | -1.27 | -0.99 | -1.45 | -5.87 | 6.4 | -2.81 |
| COc1cc(C)c(N(C)C(=O)CN(C)C)cc1Nc1nc(Nc2cccc(F)c2C(N)=O)c2cc[nH]c2n1 | 4.77 | 2.7 | 4.56 | 2.85 | 1.74 | 4.57 | 4.81 | 5.2 | 4.32 | -0.43 | -1.63 | 1.45 | 0.54 | 1.63 | 0.77 | 1.47 | 2.79 | 1.86 | 1.84 | -1.02 |
| C#Cc1cccc(Nc2ncnc3ccc(OCCCCNCCS(C)(=O)=O)cc23)c1 | 19.6 | 6.88 | 4.96 | 9.17 | 17.6 | 4.35 | 7.8 | 5.45 | 7.49 | -2.14 | -0.45 | 9.27 | 7.48 | 2.71 | 1.48 | 4.58 | 5.67 | 2.62 | 4.31 | -6.04 |
| Nc1nccc(-c2c(-c3ccc(F)cc3)ncn2C2CCC(O)CC2)n1 (configuration not stated) | 72.8 | -3.17 | -3.2 | 6.81 | 62.4 | 0.86 | 22 | -0.05 | 14.6 | 0.75 | 4.04 | -2.38 | -3.74 | -0.84 | -0.18 | -3.15 | -3.59 | -2.46 | 0.21 | 4.1 |
| FC(F)(F)c1cccc(Nc2nccc(-c3cnn4nc(-c5ccccc5)ccc34)n2)c1 | 3.3 | 2.8 | 3.14 | 3.38 | 3.06 | 1.12 | 3.6 | 3.94 | 3.81 | 0.42 | -3.24 | 6.28 | 3.48 | 0.33 | 0.77 | 2.74 | 2.27 | -0.43 | -0.64 | -2.37 |
| O=C1Nc2ccc(I)cc2C1=Cc1cc(Br)c(O)c(Br)c1 | 83.7 | 3.38 | 3.62 | 18.9 | 73.2 | 3.39 | 17.2 | 3.5 | 19.5 | 0.13 | 8.78 | 7.31 | 11.5 | 1.87 | 1.49 | 3.52 | 5.78 | 9.36 | 10.2 | – |
| Fc1ccc(-c2ncn(C3CCNCC3)c2-c2ccnc(Oc3ccc(Oc4ccccc4)cc3)n2)cc1 | 7.43 | 4.35 | 7.53 | 5.29 | 9.38 | 2.43 | 4.68 | 4.83 | 5.3 | -1.41 | 2.78 | 6.63 | 8.97 | 2.19 | 3.52 | 4.8 | 8.51 | 5.41 | 6.5 | -6.7 |
